# Data published in the supplement of paper PMC4954754.
# ± gives the uncertainty stated by the source.
# System: HEK293T-Rex ERSE-FLuc
# Assay: ERSE-FLuc reporter activation, triplicate confirmation, relative to 500 nM thapsigargin (% of thapsigargin); higher = stronger ATF6/ERSE reporter activation
# Settings: 6.8 µM; 18 h; screen: confirmation
# Method: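 HEK293T-Rex cells stably expressing the ERSE-firefly luciferase (BiP promoter, ATF6-preferring) or XBP1-splicing Renilla luciferase (IRE1/XBP1s) reporter, 1536-well plates, compound at 6.8 µM for 18 hr at 37 °C; luminescence read […] and expressed as % activation = 100*(compound - median DMSO)/(median 500 nM thapsigargin - median DMSO). Primary screen was single-pass; confirmation screen in triplicate (mean ± SD).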
row,SMILES,ERSE-FLuc reporter activation
1,Nc1ccc(-c2nc3cc(N)c(Cl)cc3[nH]2)cc1,32.5 ± 3.7
2,Cc1ccc2nc(/C(C#N)=C/c3ccc(O)c(O)c3)[nH]c2c1,38.9 ± 2.7
3,Cc1ccc(O)c(NC(=O)CSc2ccccc2)c1,51.1 ± 12
4,CCOc1ccc(NC(=O)c2cccc(F)c2)c([N+](=O)[O-])c1,25.9 ± 2.4
5,N#Cc1c(NC(=O)c2cccc(F)c2)sc2c1CCC2,25.9 ± 3.9
6,CCCCNC(=O)c1cc(-c2cccs2)on1,65.1 ± 6.3
7,Cc1ccc(O)c(-c2cc(C(F)(F)C(F)F)no2)c1,37.1 ± 3.1
8,CCOc1cccc(/C=C2\NC(=S)N(C)C2=O)c1O,26.2 ± 29
9,Oc1ccc(-c2csc(-c3cccnc3)n2)cc1O,29.3 ± 1.4
10,CN(C)/C=N/C1=C(C#N)C(c2ccc3c(c2)OCO3)c2ccc3ccccc3c2O1 (stereo not given),26.1 ± 9.6
11,COc1cccc(/C=N/NC(=O)c2ccc(NC(=O)c3ccc(C)cc3)cc2)c1O,36.4 ± 11
12,Cc1ccc(O)c(NC(=O)c2cc(-c3cccs3)on2)c1,106 ± 4
13,Cc1ccc(O)c(-c2cc(-c3cccs3)[nH]n2)c1,44.2 ± 7.9
14,O=C1/C(=C/c2ccc(O)c(O)c2)SC(=S)N1c1ccc(O)cc1,30.5 ± 8.2
15,COc1ccc(/C=C(\C#N)c2nc(-c3ccco3)cs2)cc1O,35.1 ± 3.9
16,Cc1ccc(/C=C(\C#N)C(=O)Nc2cccc(Cl)c2)o1,26.2 ± 10
17,N#Cc1c(NC(=O)c2ccc(Br)cc2)sc2c1CCCC2,27.3 ± 5.2
18,N#C/C(=C\c1ccc(O)c(O)c1)c1nc2ccccc2[nH]1,34.3 ± 1.3
19,O=C(Nc1ccccc1O)c1ccc(C(=O)c2ccccc2)cc1,41.5 ± 9.7
20,N#C/C(=C(/O)c1cc(-c2ccccc2)nc2ccccc12)c1nc2ccccc2[nH]1,31.1 ± 13

row,SMILES,ERSE-FLuc reporter activation
1,COc1ccc(C2C=C3Oc4ccccc4N=C3NN2)cc1 (stereo not given),29 ± 3.5
2,COc1ccc(-n2nnnc2SCC(N)=O)c(OC)c1,34.5 ± 5.7
3,Nc1ccc2nc(-c3cc(Cl)c(N)c(Cl)c3)[nH]c2c1,35.6 ± 10
4,C/C(=N\NC(=O)c1n[nH]c2c1CCCC2)c1ccc(Br)cc1,27.2 ± 1.9
5,O=c1[nH]c(COc2ccccc2)nc2sc3c(c12)CCCC3,39 ± 5.3
6,COc1ccc2oc(=Nc3cc(F)ccc3F)c(C(N)=O)cc2c1,25.3 ± 4.6
7,CCOc1cccc(C(=O)Nc2ccc(-c3nc4ccc(C(=O)c5ccccc5)cc4[nH]3)cc2)c1,28.6 ± 4.7
8,COc1ccc(-c2cc(C(=O)Nc3cc(C)ccc3O)on2)cc1OC,33.8 ± 1.9
9,CCCCNc1ncnc2c1cnn2-c1ccc(Cl)cc1,30.3 ± 4.6
10,CCOc1cc(/C=C2/NC(=O)N(Cc3ccc(F)cc3)C2=O)ccc1O,32.8 ± 5.4
11,OCCNc1nc(Nc2ccc(Cl)c(Cl)c2)nc2ccccc12,87.6 ± 9.4
12,CCc1ccc(NC(=O)/C=C/c2ccco2)cc1,29.1 ± 4
13,COc1cc2ccccc2cc1C(=O)N/N=C/c1cccs1,25.7 ± 4.6
14,Cc1ccc(Nc2nc(N)c3ccccc3n2)cc1Cl,34.8 ± 5.8
15,COc1ccc(/C=C(\C#N)c2nc3ccccc3n2C)cc1,38.1 ± 7.2
16,COc1ccc(C2=Nn3c(nnc3-c3ccc(OC)cc3)SC2)cc1,30.7 ± 4.3
17,Cc1ccc2nc(/C(C#N)=C/c3ccc(O)cc3)[nH]c2c1,30.3 ± 3
18,O=C(N/N=C\C(Cl)=C\c1ccccc1)c1n[nH]c2c1CCCC2,33.3 ± 7.3
19,Oc1ccc(/C=N/Nc2cccc3cccnc23)c(O)c1,40.8 ± 12
20,O=C(Nc1ccc(O)cc1)c1c(O)c2c([nH]c1=O)CCCC2,29.7 ± 1.1
